Results filed as inconclusive are left out. Values without a mark were called inactive. Calls follow the shape of the dose curve; as a rule, active = well fitted inhibition curve with a large enough effect; inconclusive = small, poorly fitted or top-dose-only effect; inactive = flat fitted curve, though single readings scatter.
target: Aldehyde dehydrogenase, mitochondrial (Homo sapiens) (UniProt P05091); assay: qHTS for Inhibitors of the Aldehyde Dehydrogenase Family (ALDH2) Primary screen (AID 2061308); details: ALDH2 enzyme inhibition qHTS, 1536-well; series mostly up to 56 µM; activity change, negative = inhibition: at the top concentration;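 also: plate controls were vehicle for no effect and reference inhibitor for full effect; nearly all actives have a fitted effect of over 55% in size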

Compound	activity change, negative = inhibition
CC(=O)O[C@@]1(C)C[C@@H](O)[C@]2(O)C=CO[C@@H](O[C@@H]3O[C@H](CO)[C@@H](O)[C@H](O)[C@H]3O)[C@@H]21	5.89% [at 28 µM]
CC(=O)C1=CCC2C3CC=C4CC(O)CC(O)C4(C)C3C(O)CC12C (configuration not stated)	7.03%
C/C=C/C=C/C(=O)OC1CC/C=C/C(O)C(O)C(CCC)OC1=O (configuration not stated)	2.99%
COc1cc(C)c(C(=O)O[C@H]2[C@@H](OC(C)=O)[C@H](n3ccc(=O)[nH]c3=O)O[C@@H]2CO)c(OC)c1	9.62% [at 28 µM]
CC(=O)N[C@@H](CCCCN)C(=O)N(C)[C@@H](CC(C)C)C(=O)N[C@H](C(=O)N(C)[C@@H](Cc1ccccc1)C(=O)N[C@H](Cc1ccccc1)C(N)=O)C(C)C	0.957% [at 5.59 µM]
CC1(C)[C@@H](O[C@H]2O[C@H](C(=O)O)[C@@H](O)[C@H](O)[C@H]2O[C@@H]2O[C@H](C(=O)O)[C@@H](O)[C@H](O)[C@H]2O)CC[C@]2(C)[C@H]3C(=O)C=C4[C@@H]5C[C@@](C)(C(=O)O)CC[C@]5(C)CC[C@@]4(C)[C@]3(C)CC[C@@H]12	-5.12% [at 28 µM]
CC1(C)CCCC2(C)C(CO)C(CO)=CCC12 (configuration not stated)	-5.56%
CC(C)=CCC/C(C)=C/CCC1(C)Oc2c(c(O)cc3c2CN(C(CCC(=O)O)C(=O)O)C3=O)CC1O (configuration not stated)	-10.7% [at 28 µM]
CC1COC(Nc2ccc3ncnc(Nc4ccc(OCc5nccs5)c(Cl)c4)c3c2)=N1 (configuration not stated)	5.68%
CC(=O)OC[C@@]12[C@H](O)C[C@@H](C)[C@]3(C[C@@H](c4ccoc4)OC3=O)[C@H]1C[C@H](O)C[C@]21CO1	15.6% [at 28 µM]
CC1(C)CC[C@]2(C(=O)O)[C@H](O)C[C@]3(C)C(=CCC4[C@@]5(C)CC[C@H](O[C@@H]6OC[C@@H](O)[C@H](O)[C@H]6O)[C@@](C)(C(=O)O)C5CC[C@]43C)[C@@H]2C1 (some centres not stated)	3.4% [at 16.9 µM]
CC(=O)OC(C)(C)/C=C/C(=O)C(C)(O)C1C(O)CC2(C)C3CC=C(C(C)(C)C(=O)O)C(CC(=O)O)C3(C)C(=O)CC12C (configuration not stated)	1.24% [at 16.9 µM]
O=C(O)c1cccc(CN2C(=O)/C(=C(\c3ccccc3)c3ccc(Cl)cc3)c3ccccc32)c1	-0.685%
C[C@H](NC(=O)C(C)(C)Oc1ccc(C(F)(F)F)cn1)[C@@H](Cc1ccc(Cl)cc1)c1cccc(C#N)c1	10.3%
C=C(C(=O)O)[C@@H]1CC[C@@]2(C)CCC[C@@](C)(O)[C@@H]2C1	9.66%
COC1OC(=O)C2=C1C1(C)CCCC(C)(C)C1CC2O (configuration not stated)	10.3%
COc1ccc(-c2ccccc2)cc1NS(=O)(=O)c1cc(Cl)cc(Cl)c1O	0.0613% [at 28 µM]
C=C(C(=O)O)[C@@H]1CC[C@H](C)[C@@H]2CC(=O)C(C)=C2C1	3.54%
CC(C)=CCC[C@](C)(O[C@@H]1O[C@H](CO[C@@H]2OC[C@@H](O)[C@H](O)[C@H]2O)[C@@H](O)[C@H](O)[C@H]1O)[C@H]1CC[C@]2(C)[C@@H]1[C@H](O)C[C@@H]1[C@@]3(C)CC[C@H](O[C@@H]4O[C@H](CO)[C@@H](O)[C@H](O)[C@H]4O)C(C)(C)[C@@H]3CC[C@]12C	-1.45% [at 28 µM]
CC(=O)OCC1OC(O[C@H]2CC[C@@]3(C)C(CC[C@]4(C)C3CC=C3[C@@H]5CC(C)(C)CC[C@]5(C(=O)O)CC[C@]34C)[C@]2(C)CO)C(O)C(O)C1OC1OC(C)C(O)C(OC2OCC(O)C(O)C2O)C1O (some centres not stated)	11.7% [at 16.9 µM]
CO[C@H]1[C@@H](O)[C@H](O[C@H]2CC[C@@]3(C)C(CCC4C3CC[C@]35COC6(COC(=O)C6)C3CCC45O)C2)O[C@@H](C)[C@@H]1OC1OC(CO)C(OC2OC(CO)C(O)C(O)C2O)C(O)C1O (some centres not stated)	-5.11% [at 16.9 µM]
OCC(CO[C@@H]1O[C@H](CO)[C@@H](O)[C@H](O)[C@H]1O)c1ccc2c(c1)OCO2 (some centres not stated)	10.3%
COc1cc(O)cc(C)c1C(=O)OC1C(CO)OC(OC2C(O)C(O)C(O)C(O)C2O)C(O)C1O (configuration not stated)	2.02% [at 28 µM]
C/C=C(\C)C(=O)OCC1OC(OCC2OC(OC3(CO)OC(CO)C(O)C3O)C(O)C(O)C2O)C(O)C(O)C1O (configuration not stated)	-2.02% [at 16.9 µM]
O=C1[C@H](O[C@@H]2O[C@H](CO)[C@@H](O)[C@H](O)[C@H]2O)Oc2ccccc2N1O	-0.357%
CC(C)c1ccc2c(c1)[C@H](O)CC1[C@@](C)(C(=O)O)CCC[C@]21C (some centres not stated)	-13.7%
CC1=CC2/C=C(\C)CC[C@@H](O)[C@@H](O)[C@@H]3O[C@@H]3C(=O)[C@]23C(=O)N[C@@H](CC(C)C)[C@@H]3[C@@H]1C (some centres not stated)	-6.34% [at 28 µM]
